# Screening data (PubChem)
# Pol kappa inh-1: blocks human DNA polymerase kappa activity; purified Pol kappa, fluorescent DNA synthesis assay, 10 min; Potency, µM (top dose mostly 107 µM), inactives show top-dose activity, negative = inhibition, most hits filed as inhibitors; 400,000 tested, 0.53% active; AID 588579; note: % is set by controls: 0 for no effect and ±100 for the full control effect
#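 10 nM Pol kappa preincubated 15 min at room temperature with compounds, then reaction started with substrate at 50 nM final. Fluorescence read kinetically at 0 and 10 min; buffer-only wells served as negative control.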
# POLI inh: blocks human DNA polymerase iota activity. Q9UNA4. Pol iota fluorescent replication assay, 10 min. Potency, µM (highest dose often 115 µM), for inactives: at the highest dose activity, negative = inhibition, actives largely listed as inhibitors. 390,000 tested, 1% active. AID 588590
#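 Pol iota at 10 nM preincubated 15 min with compounds at room temperature; reaction started with fluorescent substrate, 50 nM final. Fluorescence read kinetically at 0 and 10 min; buffer-only wells as negative control.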
# POLB inh: inhibitors of human DNA polymerase beta; P06746; Pol beta primer extension/strand displacement, fluorescence kinetic; Potency, µM (top dose mostly 114 µM), inactives show at the top dose activity change, negative = inhibition, actives largely listed as inhibitors; 340,000 tested, 1.3% active; AID 485314; note: % is set by controls: 0 for no effect and ±100 for the full control effect
#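 Pol beta (10 nM) and compounds were preincubated 15 min at room temperature, then 50 nM substrate (final) started primer extension/strand displacement. Reads were taken at 0 and 10 min; concentration-response data were fitted to a four-parameter Hill equation.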
# WRN inhibitor: blocks human WRN helicase; Q14191; WRN helicase unwinding, fluorescent forked duplex, kinetic; Potency, µM (top dose mostly 114 µM), for the others: at the highest dose activity change, negative = inhibition, actives largely listed as inhibitors; 360,000 tested, 0.46% active; AID 651768; note: % is set by controls: 0 for no effect and ±100 for the full control effect; nearly all actives have a fitted effect of over 55% in size
#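 Screening of the MLSMR collection measured strand separation of a quenched forked DNA duplex (100 nM) by 20 nM WRN with 2 mM ATP, all final. Compounds were preincubated with enzyme 15 min at room temperature.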
# Pol eta inh-1: inhibitors of human DNA polymerase eta | recombinant Pol eta, fluorescent DNA replication assay | Potency, µM (series often up to 114 µM), for inactives: at the highest dose activity change, negative = inhibition, hits mostly inhibitors | 390,000 tested, 1.2% active | AID 588591; note: % is set by controls: 0 for no effect and ±100 for the full control effect
#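 Fluorescent replication assay: 50 nM final substrate added after a 15 min room-temperature compound preincubation with 10 nM enzyme. Signal taken at 0 min and again at 10 min.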
# FEN1 inh: human FEN1 inhibition; AID 588795; Potency, µM (doses to about 114 µM), without a hit: top-dose activity change, negative = inhibition, actives largely listed as inhibitors; 390,000 tested, 0.35% active; Recombinant FEN1 flap cleavage, fluorescence, 15 min; note: % is set by controls: 0 for no effect and ±100 for the full control effect; nearly all actives have a fitted effect of over 65% in size
# Target sequence (P39748 whole entry, looked up): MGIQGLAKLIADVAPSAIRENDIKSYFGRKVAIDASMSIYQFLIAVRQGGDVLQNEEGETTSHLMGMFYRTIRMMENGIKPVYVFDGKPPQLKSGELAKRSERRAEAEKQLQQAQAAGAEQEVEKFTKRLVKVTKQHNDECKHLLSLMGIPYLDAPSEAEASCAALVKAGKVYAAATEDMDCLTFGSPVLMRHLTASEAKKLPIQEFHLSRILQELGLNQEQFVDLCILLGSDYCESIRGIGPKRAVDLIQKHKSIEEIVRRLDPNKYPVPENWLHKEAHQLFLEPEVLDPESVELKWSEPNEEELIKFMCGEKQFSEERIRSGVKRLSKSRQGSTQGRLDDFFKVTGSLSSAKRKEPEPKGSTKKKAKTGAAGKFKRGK
#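 Read-out was taken twice, immediately and after 15 min, following addition of 50 nM substrate to 10 nM FEN1 that had sat with test compound for 15 min at room temperature. Curves came from a four-parameter Hill model.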
# Pol kappa inh-2: Pol kappa (human) inhibition, cherry-pick confirmation; AID 720501; purified Pol-kappa, fluorescent strand-displacement substrate; 920 tested, 76% active; shares compounds with Pol eta inh-1; Potency, µM, actives largely listed as inhibitors
# Pol eta inh-2: Pol eta (human) inhibition, cherry-pick confirmation | shares compounds with Pol eta inh-1 | Pol eta primer extension, TAMRA/BHQ fluorescence, 10 min | Potency, µM, most hits filed as inhibitors | 2,600 tested, 64% active | AID 720502
# * = called active by the depositor; ? = inconclusive; / = no result shown; [ ] = remark or other dose. In the library only some 2.4% were active in any assay of this set; here they are far more common. Calls come from the whole dose curve; as a rule, active = well fitted curve in the direction sought with a large enough effect; inconclusive = small, poorly fitted or top-dose-only effect, or another doubt; inactive = no such curve, though single readings can be large; an effect the other way counts as inactive or inconclusive. Potency is the fitted concentration of half-maximal effect.
SMILES,Pol kappa inh-1,POLI inh,POLB inh,WRN inhibitor,Pol eta inh-1,FEN1 inh,Pol eta inh-2,others
CCN1C(=NCCCCO)N[C@@H](c2ccccc2)C(C(=O)OC)=C1C,/,/,46.3%,/,/,/,/,
CCOc1ccccc1N1C(=O)c2ccccc2N/C1=C\N1CCN(C(=O)c2ccco2)CC1,5.6%,24.5%,/,/,/,-3.4%,/,
CC1=NN(c2ccccc2)C(=O)C1C=Nc1ccccc1O (stereo unspecified),6.6%,14.6%,-0.7%,-0.4%,-24.4%,-4.9%,/,
c1coc(-c2nc3ccccc3nc2-c2ccco2)c1,?,?,17.8µM*,?,50.1µM*,-28.1%,?,
Cc1ccc(NCc2ccccc2OCc2ccccc2F)cc1,-11.3%,4.2%,-0.7%,-3.1%,6.0%,-14.4%,/,
COC(=O)c1c(NC(=O)c2cc(=O)c3ccc(C)c(C)c3o2)sc2c1CCCC2,11.0%,8.4%,39.8%,/,0.6%,29.0%,/,
CC(C)CC1=NN2C(=N)/C(=C\c3coc4ccccc4c3=O)C(=O)N=C2S1,?,?,20µM*,?,20µM*,31.6µM*,75.7*,
COC(=O)C/C=N/N=C1/NC(=O)/C(=C/C(=O)O)S1,44.7µM*,14.1µM*,39.8µM*,-33.1%,39.8µM*,50.1µM*,47.8*,
COc1cc(OC)c2c(c1C(CCN1CCCC1)c1ccc(N(C)C)cc1)OC(=O)CC2c1ccc(N(C)C)cc1 (stereo unspecified),-10.5%,?,/,/,/,1.8%,/,
Cc1ccc(CNC(=O)CSc2nc(=O)n3ccc(C)cc3n2)cc1,/,/,/,-18.7%,28.2µM*,/,?,
CC(=O)Nc1ccc(Nc2nc3ccccc3nc2NS(=O)(=O)c2ccc(Cl)c([N+](=O)[O-])c2)cc1,?,?,/,?,22.4µM*,-24.6%,?,
Cc1c(C(=O)O)cccc1-c1ccc(/C=N/n2cnnc2)o1,89.1µM*,35.5µM*,25.1µM*,-6.3%[11.6 µM],20µM*,-13.7%,47.8*,Pol kappa inh-2=15*
N=C1/C(=C\c2ccc(Br)o2)C(=O)N=C2SC(CC(=O)N3CCCCC3)=NN12,31.6µM*,?,?,?,22.4µM*,?,84.9*,
O=C(Oc1ccccc1F)c1ccc2c(=O)n3c(nc2c1)CCC3,-27.8%,?,/,-17.1%,?,-19.4%,67.5*,
COCCCN(C(=O)c1cc(-c2ccco2)nc2ccccc12)c1c(N)n(Cc2ccccc2)c(=O)[nH]c1=O,?,39.8µM*,/,-28.1%,25.1µM*,-6.7%,?,
COc1cc(C(=O)O)cc(OC)c1OCc1cc(C(=O)O)oc1C,-41.9%,?,17.8µM*,-13.4%,3.16µM*,-10.7%,47.8*,Pol kappa inh-2=42.3*
Cc1cc(OC(C)C(=O)Nc2c(C(=O)c3ccc(F)cc3)oc3ccccc23)ccc1Cl (stereo unspecified),-27.5%,-3.2%,-22.6%,/,-11.1%,4.2%,/,
COc1cc(/C=C2\C(C)=C(C#N)c3nc(N)c(C#N)c(C)c32)ccc1OCC(=O)O,-35.1%,-25.0%,1.7%,-15.3%,22.4µM*,?,37.9*,
O=C(Nc1cc([N+](=O)[O-])ccc1O)c1ccc2c(c1)C(=O)N(Cc1ccco1)C2=O,50.1µM*,39.8µM*,26.4%,?,31.6µM*,?,?,
Cc1ccn2cc(-c3ccc(O)c(O)c3)nc2c1,20µM*,14.1µM*,10µM*,44.7µM*,22.4µM*,-17.3%,?,
COc1ccc(NC(=O)CSc2nc(-c3ccccc3)[nH]c2-c2ccccc2)cc1OC,-32.5%,?,-8.4%,/,-6.7%,-13.7%,/,
Oc1ccc(-c2cn3ccccc3n2)cc1O,10.5%,11.2%,0.0%,-9.7%,-12.0%,10.0%,/,
CCNc1nc(NCC)n2c(SCC(=O)Nc3ccc(F)cc3)nnc2n1,?,20µM*,/,?,14.1µM*,0.2%,67.5*,Pol kappa inh-2=59.7*
CCSC1=NSC2=NC(=O)/C(=C\c3coc4ccccc4c3=O)C(=N)N12,-19.3%,?,28.2µM*,?,20µM*,?,/,Pol kappa inh-2=?
O=C(CN1C(=O)c2ccccc2S1(=O)=O)Nc1ncc(Cl)cc1Cl,?,?,/,?,22.4µM*,-10.0%,30.1*,
SMILES,Pol kappa inh-1,POLI inh,POLB inh,WRN inhibitor,Pol eta inh-1,FEN1 inh,Pol eta inh-2,others
O=c1cnc2cnc(Nc3ccccc3)nc2n1CCc1ccccc1,-4.7%[60.1 µM],/,/,/,/,/,/,
O=C(O)c1cccc(-c2ccc(/C=N/n3cnnc3)o2)c1,-21.1%,-2.7%,?,-4.7%,?,14.2%,/,
O=C(N/N=C/c1ccco1)c1ccc(N2CCCC2=O)cc1,-10.7%,?,?,-14.1%,?,-5.9%,/,
COc1cccc(Cn2c(=O)c(-c3ccc(Cl)cc3)nc3cncnc32)c1,-0.8%[60.1 µM],/,/,/,/,/,/,
C/C=C(/C)C(=O)O[C@H]1C[C@@]2(C)O[C@H]2[C@@H](OC(C)=O)C2(C)CC[C@@](O)(C(C)C)C12 (stereo partly specified),5.8%[60.1 µM],/,/,/,/,/,/,
O=C(Nc1cccnc1)c1cnc2ccccc2n1,-3.8%,23.9%,-11.1%,0.5%,-18.5%,4.3%,/,
Cc1ccc(/C(N)=N/OC(=O)Cc2cccs2)cc1,-4.2%,1.4%,9.9%,7.2%,-7.4%,16.8%,/,
COc1cc(C(=O)OCC(=O)NCc2ccco2)cc(OC)c1OC,-15.3%,?,?,-11.7%,?,1.9%,/,
N=C(N)S/C=C\C(=O)O,5.8%[19.4 µM],/,/,/,/,/,/,
CC[N+]1(CC(=O)c2ccc(Cl)cc2)CCCCC1,-20.4%,28.4%,/,/,/,-2.7%,/,
COc1ccccc1C(=O)N/C(=C/c1ccc(Br)cc1)C(=O)NCC(=O)O,-13.2%,22.8%,34.8%,-12.7%,0.1%,3.5%,/,
COC(=O)C(C)N1C(=O)S/C(=C\c2ccc(-c3ccc(C(=O)O)cc3C)o2)C1=O (stereo unspecified),31.6µM*,?,39.8µM*,?,10µM*,?,42.6*,
COc1cc(-c2[nH]nc3c2C(c2ccoc2)C(C#N)=C(N)O3)cc(OC)c1OC (stereo unspecified),?,?,17.8µM*,-31.0%[57.1 µM],?,-17.6%,?,
